# From article PMC12136788
# Positions count from the first letter of the chain named. Whole data set: some 24,000 sequences, median “enrichment r” near 0.99, cut for the highest 2% near 3.7. Only a selection was taken, and the highest values are over-represented in it overall.
# T1: UNK ZnF1-3 (human, UniProt Q9C0B0 31-174)
# T1 sequence: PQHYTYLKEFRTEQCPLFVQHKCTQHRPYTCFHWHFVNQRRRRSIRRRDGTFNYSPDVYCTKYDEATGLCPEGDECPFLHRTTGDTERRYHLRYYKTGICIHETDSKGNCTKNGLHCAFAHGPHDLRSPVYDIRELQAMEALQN
# B1: chr9:115598534:115598535:+_ENSG00000148158_ENST00000374232|hu_mus|motif|central (ssRNA)
# RNA: GGGAGUUCUACAGUCCGACGAUCCAGCUUAUAGCCUCCGGUGACGUGCUUGACUGACUCACCCACUCUGCUCAGCAAUGCGGUCCCUUGCUUCUUGUAGGCAUUCAGGUCCUUAGCAGUGAGGAACACAUUGAAGUGUUCAUUCAACAGAGGAUUGAGCAUCA
# B2: chr8:41682716:41682717:-_ENSMUSG00000039431_ENSMUST00000048898|mus_hu|motif|central (ssRNA)
# RNA: GGGAGUUCUACAGUCCGACGAUCCACAUCGCUGAGCUGCCAGUAAUGAUUAGGGAGGCCCAUCCGCGUGUAUUCUUCACGGAGAUCGAUCAGCACCCAGCCUUGCUCUCUUUCUUCUUUAUCCAGCAUGGGGUUGAAUGAAAACAACAGAGGAUUGAGCAUCA
# B3: 34871406_34871526_3634_3pUTR_ENSMUSG00000037503_ENSMUST00000047534|mouse|control|control (ssRNA)
# RNA: GGGAGUUCUACAGUCCGACGAUCAUGGUGGUGGGUUUGCUUCUCCAGAGUCAAGGAGCUUACAGUUUCCAAUACUCCACAACUCUAAACUGCAAGCAGCAGCAGCCGAGGAAGGAAGGCCCCUAGCCUCAGGGACGGCAGCAGCAACAGAGGAUUGAGCAUCA
# B4: chr3:38349274:38349275:-_ENSMUSG00000044864_ENSMUST00000156038|mus_mus|FALSE|FALSE (ssRNA)
# RNA: GGGAGUUCUACAGUCCGACGAUCAAAUGACCAAGUACAGCAAGCAGGCUGGCUACAGCACCCUGGUCAGCCUGGUCCUCGCCAGAAGCUGUUUUUGUUCUACUUUAAAUCAGUUAAUAAUAAAAACAAAACAAAAGGGAAAAACAACAGAGGAUUGAGCAUCA
# B5: chr9:108469239:108469240:-_ENSMUSG00000070283_ENSMUST00000074208|mus_hu|FALSE|FALSE (ssRNA)
# RNA: GGGAGUUCUACAGUCCGACGAUCGGGAAGCUCAACGGGCGGACAGCGCAGCGAGGGUCGCGCUCGGUACAAGCUACGUAGCGCGAGAGCGGUGGCCAUGGCUGACCAACGCGCGGCGAAGUCGUCACCGGCGCCGUUAGUCCCCAACAGAGGAUUGAGCAUCA
# B6: chr15:100311029:100311030:-_ENSMUSG00000044636_ENSMUST00000061457|mus_mus|FALSE|FALSE (ssRNA)
# RNA: GGGAGUUCUACAGUCCGACGAUCGCCUGGUCUACAUAGCAAGUCCCAGGCCAGCCAGGGCUGUUUAGCAACACACUGCCUAAAAAAAAAAAAAGAAAAAAGAAAAGAAAAGAAAAGAAAAGAAAAGAAAAGAAAAGAAAAGAACAACAGAGGAUUGAGCAUCA
# B7: chr4:155540527:155540528:-_ENSMUSG00000041936_ENSMUST00000154494|mus_hu|FALSE|FALSE (ssRNA)
# RNA: GGGAGUUCUACAGUCCGACGAUCGCCUGGACGGAAGGGAGGCCGGGCCAGCAGUCCCUCCGGCCAACACUCAGGCAAGAAAAUCAUAUCAAAAAGCAACAAGUUUACAAAAAUAGAAAAUAAUUACAGCGGGCGCGGGGCUCUCAACAGAGGAUUGAGCAUCA
# B8: 91351710_91351830_385_5pUTR_ENSMUSG00000055013_ENSMUST00000027521|mouse|control|control (ssRNA)
# RNA: GGGAGUUCUACAGUCCGACGAUCAAGAAAAAGAAAAAGAAAAAGAAAAGAACGCUGAGGAUGAAGCAGUAGAGGGGCUCAGUUCAUAGCAGGGACCAGCGUCCCGGGUCAGCGGGCCGUCCGGGAAGACCGCGGCGCCAUGGACAACAGAGGAUUGAGCAUCA
# B9: chr7:23239867:23239868:+_ENSG00000136243_ENST00000258742|hu_hu|FALSE|FALSE (ssRNA)
# RNA: GGGAGUUCUACAGUCCGACGAUCCCCAAAACCAGCAGGGCUUCCAGAAGAGGCAGCAGCAAAUCCAGAGUUUGUUUUAAAACUAAAGUUCUGAGCAUUAUCACUGCUGCUGUUAUUGACUGGAAAGCCUGGCGACAUAAAUGUCAACAGAGGAUUGAGCAUCA
# B10: chr15:100311029:100311030:-_ENSMUSG00000044636_ENSMUST00000061457|mus_mus|motif|central (ssRNA)
# RNA: B6 RNA with U80G, A81G
# B11: chr2:181041410:181041411:-_ENSMUSG00000027581_ENSMUST00000103045|mus_hu|FALSE|FALSE (ssRNA)
# RNA: GGGAGUUCUACAGUCCGACGAUCAGCAUGAAGCUGGGGGCGGGGGUGGGGGAGGAGGAACAAAAGUUGCAUCUAGACAGAGGUGAACGAAACAAAACCAAAACCCGAACGUGUUCUGUCGCAGGAUGGGCGCCGCCCGUCCCGCAACAGAGGAUUGAGCAUCA
# B12: chr4:140556289:140556290:+_ENSMUSG00000036622_ENSMUST00000037055|mus_mus|mus_mus_mus_hu_False|8_78 (ssRNA)
# RNA: GGGAGUUCUACAGUCCGACGAUCGAUGGAGCUCACCAGGCCCCCUUUUGCCGUGCAGAACCCUGUCCGGGUCACCACUGCCAGGACGUGCGGUCCCACAUAGGCCCGGGCCUGCAAGAUGAGGGUCCCACAGAAGAGUGUGUGCAACAGAGGAUUGAGCAUCA
# B13: chr18:64617603:64617604:-_ENSMUSG00000024588_ENSMUST00000025484|mus_mus|FALSE|FALSE (ssRNA)
# RNA: GGGAGUUCUACAGUCCGACGAUCGCGGGAGGCACACUGGAAGCCAGUUUGGCCUACAUAGGGCAAGCGAGAAAUAAGAUAAAAUAAGAUAAAACACAGGCAAGAGAGAAAUCACAGUUUGUGCCCAGACAAACGUGGCUUCUGCAACAGAGGAUUGAGCAUCA
# B14: chr12:86311719:86311720:-_ENSMUSG00000042350_ENSMUST00000043169|mus_hu|FALSE|FALSE (ssRNA)
# RNA: GGGAGUUCUACAGUCCGACGAUCGACUGCCAAAGGACGCCCCAGGAUCCCGAGCCGGGGGUUGCAGCGCGACGAAGUUCCACCUCCGCUGUCCUGGGAAGGGGCGGCAGCACUCAGCAGAAGACGGGCUCCCCACUCUCCCACCAACAGAGGAUUGAGCAUCA
# B15: chr2:104430758:104430759:+_ENSMUSG00000027176_ENSMUST00000028599|mus_mus|motif|central (ssRNA)
# RNA: GGGAGUUCUACAGUCCGACGAUCGGGACUACAACGUACGCACCAGCCGGCAAAGGGAAGCUAGAAAAGGAAAAUUAAACGGAAGGCAAACCCCACCAAAACCAGGAACACUACCCCUGUCCCUCAGAGCCAAAGCCGCCGCCACAACAGAGGAUUGAGCAUCA
# B16: chr14:57575763:57575764:+_ENSMUSG00000021945_ENSMUST00000022511|mus_hu|FALSE|FALSE (ssRNA)
# RNA: GGGAGUUCUACAGUCCGACGAUCCACUGUUUUCAGGCCAAAAUACUUAGUGUUAAAGUAGAACAGUGUAUUCAGAAGAGCUACUGGAGAGUGUGAUCCUAGUUGUUUUAUCCUCCAGAGAUAGUCUUCUUCAACUCGAGAGAACAACAGAGGAUUGAGCAUCA
# B17: chr1:183495733:183495734:+_ENSG00000116698_ENST00000515829|hu_hu|FALSE|FALSE (ssRNA)
# RNA: GGGAGUUCUACAGUCCGACGAUCGGAAGACUUCACACGGCAUGGUAAAUCUACAUUAAAUACUGUACACAGUUCUUGUAAUAACUGAGUAUAGAAGCCACUAGCUGCCUCUAGGAACAGAGAAAGGUUUGCCUGAACUUCACUCAACAGAGGAUUGAGCAUCA
# B18: chr12:58340223:58340224:+_ENSMUSG00000079104_ENSMUST00000139049|mus_mus|motif|central (ssRNA)
# RNA: GGGAGUUCUACAGUCCGACGAUCCUGUAUUUUGGAGCAGUGUUUCAUCUUGUCUUCCUGAGGUAUGGUAUUGGUAACGGCGGCUGCUUCAAAGCAUGCAUUGUUGAUGCGAGAAAUGGCAGGGCCAGAGAAGAUUCCAUGCGUCAACAGAGGAUUGAGCAUCA
# B19: chr12:39763582:39763583:-_ENSG00000139116_ENST00000544797|hu_mus|hu_hu_hu_mus_False|18_58 (ssRNA)
# RNA: GGGAGUUCUACAGUCCGACGAUCCUCUAGGAACUGGGCAUUCACUUUGAAUUCAGGAGGGGGCAGCCCGUUUUUAAUUGCUAUGUGCUUUUUCUCAUCAAUACUCUUGAACAGGUGUUUAACAGCUCGAGAGAUGAUGCCCUGCAACAGAGGAUUGAGCAUCA
# B20: chr2:74756847:74756848:-_ENSG00000115307_ENST00000377526|hu_hu|FALSE|FALSE (ssRNA)
# RNA: GGGAGUUCUACAGUCCGACGAUCGCCGCCAUUUUCGCGCCCGGCCGCAGGGGCUCUUGGGAAGGCGGAGUCUUUGGGCAUCCGCCCGGGGUGAGGGGACCCGAAGUCCUGAGGCGCGCCGGAAGGGCUAGCGGUCCCAGCAUACAACAGAGGAUUGAGCAUCA
# B21: 138058580_138059465_3786_CDS_ENSMUSG00000041642_ENSMUST00000075164|mouse|control|control (ssRNA)
# RNA: GGGAGUUCUACAGUCCGACGAUCGGAGGCCAGGGACUUGGUGAUGUUCUUGGUAGAGCUGUCCAAUGGGGGUCCUAGGCACUCCGCAGACACGGCCUUCAUCUGUGCGGAUAGCUUGGGCUCACCCUUGAACUUGAAGUCAUCCAACAGAGGAUUGAGCAUCA
# B22: chr8:104447970:104447971:+_ENSG00000164934_ENST00000297579|hu_hu|hu_hu_hu_mus_False|78_98 (ssRNA)
# RNA: GGGAGUUCUACAGUCCGACGAUCAUACACUUCCCUGCUUCGACUUUUGUCCACAGGAAAGAUUCGAAUAGACUUAUCAAAGCUGGCAGACACAAAUUCCUUCCCAGUGGGAGAGUAGUCCACAUCAAGUACUGCAGACACGUGCAACAGAGGAUUGAGCAUCA
# Target: T1, UNK ZnF1-3
# Assay: nsRBNS (natural sequence RNA bind-n-seq); RBNS binding buffer (assumed for nsRBNS): 25 mM Tris pH 7.5, 150 mM KCl, 3 mM MgCl2, 0.01% Triton X-100, 500 ug/ml BSA, 20 U/ml SUPERase-In, 4 C; UNK is unkempt and MSI1 is Musashi-1; names of the RNAs are library labels; protein concentration not given here; high values mean tight binding
row,Binder,binding signal
1,B1,0.691 enrichment R
2,B2,1.07 enrichment R
3,B3,1.48 enrichment R
4,B4,0.882 enrichment R
5,B5,0.446 enrichment R
6,B6,4.34 enrichment R
7,B7,4.13 enrichment R
8,B8,4.11 enrichment R
9,B9,0.668 enrichment R
10,B10,4.43 enrichment R
11,B11,3.3 enrichment R
12,B12,1.02 enrichment R
13,B13,3.43 enrichment R
14,B14,1.33 enrichment R
15,B15,2.17 enrichment R
16,B16,1.1 enrichment R
17,B17,1.13 enrichment R
18,B18,0.938 enrichment R
19,B19,1.58 enrichment R
20,B20,0.69 enrichment R
21,B21,0.543 enrichment R
22,B22,0.994 enrichment R
